In all, about 2,400 compounds went through this assay and about 1,200 (50%) were called active. The set was probably picked from earlier hits. The list is a sample of the results. A number with no mark means an inactive call. No stated cut-off is given here; in the data, active means inhibition above about 24%; inactive means the rest.
The molecules below were run against Neuropeptides B/W receptor type 1 (Homo sapiens) (UniProt P48145) (assay: GPR7 receptor antagonists, confirmation, cell-based, fluorescence, single concentration (AID 1952;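 further: stimulated with the GPR7 agonist NPW; 0% = agonist plus vehicle and 100% = vehicle alone without agonist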)). Details: GPR7-expressing cells, calcium fluorescence antagonist mode; at 4.4 µM; hits give high values.
Chain of Neuropeptides B/W receptor type 1 (Homo sapiens) (P48145 whole entry, looked up): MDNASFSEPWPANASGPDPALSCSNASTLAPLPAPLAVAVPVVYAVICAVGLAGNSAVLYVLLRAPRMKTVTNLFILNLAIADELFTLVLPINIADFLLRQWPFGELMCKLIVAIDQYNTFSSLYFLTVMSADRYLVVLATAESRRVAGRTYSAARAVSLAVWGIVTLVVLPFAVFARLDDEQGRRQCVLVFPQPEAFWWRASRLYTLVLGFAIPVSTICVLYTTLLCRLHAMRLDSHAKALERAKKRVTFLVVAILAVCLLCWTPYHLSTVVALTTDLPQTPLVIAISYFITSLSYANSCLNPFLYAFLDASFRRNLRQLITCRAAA
With `CC(C(=O)N1CCN(c2ccccc2F)CC1)c1ccc([N+](=O)[O-])cc1` (stereo unspecified) the inhibition was 42.2% (active).
With `N=c1n(CCc2ccccc2)c2ccccc2n1Cc1ccccc1F` the inhibition was 36.4% (active).
In the case of `COc1ccccc1N1CCN(c2ncnc3sc(C)c(-c4ccccc4)c23)CC1`, the inhibition is reported as 37.2% (active).
In the case of `COc1ccc(NS(=O)(=O)c2ccc(NC(=S)NC(=O)CC(C)C)cc2)cc1`, the inhibition is reported as 35.8% (active).
For `OC(CNCC1CCCO1)Cn1c2ccc(Br)cc2c2cc(Br)ccc21` (stereo unspecified), the inhibition was 78.3% (active).
In the case of `Cc1ccc(O)c(NC(=S)NC(=O)COc2ccc(Br)cc2)c1`, the inhibition is reported as 88.8% (active).
In the case of `CS(=O)(=O)Nc1cccc(C2=NN(S(=O)(=O)c3ccccc3)C(c3cccs3)C2)c1` (stereo unspecified), the inhibition is reported as 22.3%.
`Cc1ccccc1CN1C(=O)c2ccccc2Sc2ccc(C(=O)NCCCN3CCOCC3)cc21` was tested, and the inhibition was 42.4% (active).
With `Cc1ccc2[nH]cc(CCNC(=O)c3ccc([N+](=O)[O-])cc3)c2c1` the inhibition was 40.7% (active).
With `O=C(CSCc1ccc([N+](=O)[O-])cc1)NCCSCc1ccccc1` the inhibition was 35.4% (active).
For `Cc1cc(Cl)ccc1OCCCC(=O)Nc1cccc(-n2cnnn2)c1`, the inhibition was 27.4% (active).
`COc1ccc(NC(=O)C2CCC(CNS(=O)(=O)c3csc(C(N)=O)c3)CC2)cc1OC` (stereo unspecified) showed an inhibition of -15.3%.
For `O=C(CCCN1CCc2[nH]c3ccc(F)cc3c2C1)c1ccc(F)cc1`, the inhibition was 18.6%.
For `CCOc1ccc(C(=O)NC(=S)Nc2ccc(N3CCOCC3)c(Cl)c2)cc1[N+](=O)[O-]`, the inhibition was -6.59%.
In the case of `CCN(CC)Cc1c(C(=O)OC)nnn1-c1nonc1N`, the inhibition is reported as -1.39%.
With `COc1cc(OC)cc(C(=O)N[C@H](C(=O)OCC(=O)NC(C)c2ccccc2)C(C)C)c1` (stereo partly specified) the inhibition was 79.4% (active).
For `Cc1ccc(NC(=O)CN2CCC3(O)CCCCC3C2c2ccc3c(c2)OCO3)c(C)c1` (stereo unspecified), the inhibition was 19.6%.
In the case of `CCc1ccc(NC(=O)c2ccc(Cn3cc([N+](=O)[O-])cn3)cc2)cc1`, the inhibition is reported as 29.5% (active).
`O=[N+]([O-])/C=C/c1ccc2c(ccn2Cc2ccccc2)c1` was tested, and the inhibition was 92.4% (active).
For `O=C(NCCCN1CCOCC1)c1ccc2c(c1)N(Cc1cccc(F)c1)C(=O)c1ccccc1S2`, the inhibition was 24.3% (active).
Molecule `O=C(NC(=O)c1ccccc1)Nc1ccccc1O` has an inhibition of 12.2%.
With `COc1ccc(CS(=O)/C(Cl)=C(/Cl)C(=O)Nc2ccc(OC)nc2)cc1` (stereo unspecified) the inhibition was 63.6% (active).
`O=C(Nc1ccccc1F)c1ccc2c(c1)OCO2` gave an inhibition of -16.6%.
With `Clc1ccc(-c2cc(C3CCNCC3)[nH]n2)c(Cl)c1` the inhibition was 34.3% (active).
For `CC(C)(C)NCc1cc(Br)ccc1OC1CCCC1`, the inhibition was 23.2%.
`CCCCCCCCCCOC(=O)Cn1c(COc2cccc(OC)c2)[n+](C)c2ccccc21` was tested, and the inhibition was 78.9% (active).
In the case of `Cn1c(=O)c([N+](=O)[O-])c(Oc2ccccc2)c2ccccc21`, the inhibition is reported as 17.2%.
`O=C(CSc1nnc(-c2ccco2)o1)NCC(=O)c1ccccc1` gave an inhibition of -14.8%.
Molecule `CCOC(=O)C1CSC(CC(=O)Nc2ccc(OCC)cc2)C(=O)N1` (stereo unspecified) has an inhibition of 2.35%.
`Cc1cc2c(cc1C)N(Cc1ccccc1)C1=NCCCN12` showed an inhibition of 20.8%.
`COc1ccc(OC)c(C(c2nnnn2C(C)(C)C)N2CCc3ccccc3C2)c1` (stereo unspecified) was tested, and the inhibition was 5.35%.
With `S=C(NCCc1ccccc1)Nc1ccccc1` the inhibition was 1.82%.
`O=C(CN1C(=O)/C(=C/c2ccccc2F)Sc2ccccc21)NCc1cccnc1` was tested, and the inhibition was -18%.
In the case of `CC(C)(C)CC(C)(C)NCC(O)COCCOc1ccc(Br)cc1` (stereo unspecified), the inhibition is reported as 47.2% (active).
`CN(C)CCCN(C(=O)c1ccc(S(=O)(=O)N2CCCCCC2)cc1)c1nc2ccc(Br)cc2s1` was tested, and the inhibition was 70.5% (active).
`O=C(COc1ccc(S(=O)(=O)Nc2cccc(C(F)(F)F)c2)cc1)N1CCOCC1` showed an inhibition of 19.6%.
`O=C(Nc1ccc2c(c1)OCO2)C1CC(c2c(F)cccc2Cl)=NO1` (stereo unspecified) gave an inhibition of 8.85%.
With `CN(c1ccccc1)S(=O)(=O)c1ccc(C(=O)NCCc2ccccc2)cc1` the inhibition was 24.1% (active).
For `COc1ccccc1CNC(=O)COc1ccc(C)nc1[N+](=O)[O-]`, the inhibition was 2.95%.
`CC(NCc1ccccc1OC1CCCC1)c1ccccc1` (stereo unspecified) gave an inhibition of 23.1%.
For `CN(C)CCCN(C(=O)c1ccc(S(=O)(=O)N2CCCc3ccccc32)cc1)c1nc2ccc(F)cc2s1`, the inhibition was 73% (active).
`CS(=O)(=O)N(CC(O)Cn1c2ccccc2c2ccccc21)c1cccc2ccccc12` (stereo unspecified) was tested, and the inhibition was 45% (active).
In the case of `O=[N+]([O-])c1ccc(N(CCO)Cc2ccccc2)c([N+](=O)[O-])c1`, the inhibition is reported as 23.3%.
`O=C(CCc1ccccc1)Nc1ccc(NC(=O)C2CC2)nc1` gave an inhibition of 17.6%.
For `Cc1cccc(NC(=O)c2cccc(C(=O)Nc3cccc(C)c3C)n2)c1C`, the inhibition was 37.8% (active).
Molecule `CCn1c2ccc(F)cc2c2nnc(SCCN3CCOCC3)nc21` has an inhibition of -14.4%.
For `Cc1ccc(S(=O)(=O)n2cnc3ccccc32)c(C)c1`, the inhibition was -4.27%.
For `CCN1CCN(c2ccc([N+](=O)[O-])cc2C(=O)c2ccc(Cl)cc2)CC1`, the inhibition was 39.6% (active).
`Nc1nnc(SCC(=O)Nc2ccc3nc(SCC(=O)Nc4ccccc4)sc3c2)s1` was tested, and the inhibition was 59.8% (active).
`Fc1ccc(-c2ccc(-c3nn4c(-c5ccco5)nnc4s3)o2)cc1` gave an inhibition of 8.54%.
For `O=C(Cc1ccc(Cl)cc1)NC(=S)Nc1ccccc1O`, the inhibition was 84.5% (active).
`CC(=O)Nc1ccc(S(=O)(=O)N(C)CC(=O)NCCC2=CCCCC2)cc1` gave an inhibition of -0.53%.
In the case of `Cc1ccc(CNC(=O)C2CCN(S(=O)(=O)c3ccc4nc5c(c(C(=O)O)c4c3)CC(C)CC5)CC2)cc1` (stereo unspecified), the inhibition is reported as 16.8%.
For `CS(=O)(=O)N(Cc1ccc(Cl)cc1)c1ccc(C(=O)NCCSCc2ccco2)cc1`, the inhibition was 32.3% (active).
`COc1ccc(C(=O)CSc2nnc(COc3ccccc3)n2Cc2ccco2)cc1` showed an inhibition of 19%.
For `Cc1cc(OCc2ccc(C(=O)Nc3ccc(C(=O)O)cc3)o2)ccc1Cl`, the inhibition was 44.9% (active).
`CCC(C(=O)Nc1ccc(C(C)C)cc1)c1ccccc1` (stereo unspecified) was tested, and the inhibition was 94.1% (active).
In the case of `COc1ccccc1N(C(=O)Cn1nnc2ccccc21)C(C(=O)NCc1ccco1)c1ccc(C)o1` (stereo unspecified), the inhibition is reported as 22.8%.
With `CC(C)OCCCNc1ncnc2c1[nH]c1ccc(F)cc12` the inhibition was 39.2% (active).
`CCc1ccc(OCC2c3cc(OC)c(OC)cc3CCN2C(C)=O)cc1` (stereo unspecified) was tested, and the inhibition was 30% (active).
`Cc1cccc(-c2nc3ccc(C(=O)NCCN4CCN(C)CC4)cc3nc2-c2cccc(C)c2)c1` was tested, and the inhibition was 41.8% (active).
For `Cc1ccc2nc(C)c3c(c2c1)N(c1ccccc1)CC3`, the inhibition was 37.9% (active).
In the case of `O=C(NCCCN1CCN(c2ccc(F)cc2)CC1)Nc1ccc([N+](=O)[O-])cc1`, the inhibition is reported as 41.9% (active).
Molecule `Oc1cccc(/C=N/Nc2ccc(Cl)nn2)c1O` has an inhibition of 4.11%.
For `CCOc1ccc(Cn2nnc(C(=O)NCc3ccccc3)c2N)cc1`, the inhibition was 52.4% (active).
With `CCCOc1ccccc1C1CC(=O)Nc2cc3c(cc21)OCO3` (stereo unspecified) the inhibition was 24.6% (active).
`Cc1cc(OC(C)C(=O)NC2CC(C)(C)NC(C)(C)C2)c2c(C)cc(=O)oc2c1` (stereo unspecified) gave an inhibition of -2.7%.
Molecule `CCc1c(C)nc2c(-c3ccccc3)c(C)nn2c1Nc1ccc(NC(C)=O)cc1` has an inhibition of 4.93%.
Work on `O=C(CC(=O)Nc1ccc(Cl)c(Cl)c1)N/N=C/c1ccc(O)cc1` yielded an inhibition of 10.9%.
With `COCCN(Cc1cc2cc3c(cc2nc1Cl)OCO3)C(=O)c1cccc(C)c1` the inhibition was -7.71%.
`CCc1ccc(N(C(=O)c2csnn2)C(C(=O)NC2CCCCC2)c2ccncc2)cc1` (stereo unspecified) was tested, and the inhibition was 34.2% (active).
In the case of `COc1cccc(CNCCc2c[nH]c3ccccc23)c1OCc1ccccc1F`, the inhibition is reported as 61.5% (active).
With `C=CCSc1nsc(NC(=O)Nc2cccc(C(C)=O)c2)n1` the inhibition was 47.2% (active).
`Cc1ccccc1NC(=S)NC(=O)Cc1ccc(Cl)cc1` was tested, and the inhibition was 70.5% (active).
`Clc1ccc(C2CC(c3cccs3)n3ncnc3N2)cc1Cl` (stereo unspecified) was tested, and the inhibition was 31.9% (active).
For `CC1CN(C(=O)CCC(=O)NCCCN2CCC(Cc3ccccc3)CC2)c2cc(Cl)ccc2O1` (stereo unspecified), the inhibition was 49.4% (active).
`Cc1c(CCO)c(=O)n(-c2ccccc2)n1S(=O)(=O)c1ccc(F)cc1` gave an inhibition of -9.84%.
In the case of `O=C(NCCNc1ccc([N+](=O)[O-])cc1Cl)c1ccccc1F`, the inhibition is reported as 18.8%.
For `Cc1ccc(NC2=C(Cl)C(=O)OC2OC(=O)c2ccccc2C)cc1` (stereo unspecified), the inhibition was 4.37%.
`Cc1ccc(NC(=S)N(CCCN2CCC(C)CC2)Cc2ccco2)cc1` was tested, and the inhibition was 0.61%.
For `CCN1CCN(c2c(Cl)cccc2NC(=O)c2ccc(Br)o2)CC1`, the inhibition was 21%.
With `CN(C)S(=O)(=O)N1CCC(Oc2cccc(C(=O)NCCCC3CCCC3)c2)CC1` the inhibition was 40.1% (active).
Molecule `Cc1ccc(SCc2cc(=O)[nH]c(N3CCCCC3)n2)cc1` has an inhibition of -9.2%.
With `Cc1ccc(C(=O)C[n+]2cc(-c3ccccc3)n3c2CCCCC3)cc1` the inhibition was 27.9% (active).
In the case of `O=C(Nc1ccc2ccccc2c1)Nc1ccc2snnc2c1`, the inhibition is reported as 55.7% (active).
`COc1ccc(C(CCNCc2ccccc2F)c2ccc(F)cc2)cc1` (stereo unspecified) was tested, and the inhibition was 47.2% (active).
In the case of `CCC(C)c1ccccc1NC(=O)CN(C)CC(=O)Nc1ccccc1SC` (stereo unspecified), the inhibition is reported as 19.5%.
For `CN(c1cccc(NC(=O)Nc2ccc(Cl)cc2)c1)S(C)(=O)=O`, the inhibition was 31% (active).
In the case of `COc1cc(OC)c(-n2cc(-c3ccc(Cl)cc3)[nH]c2=O)cc1Cl`, the inhibition is reported as 60.4% (active).
Molecule `Cc1ccccc1CN1C[C@@H]2C[C@@H](c3cn(C)nc3-c3ccccc3)N3CCC[C@@]23C1=O` has an inhibition of 21.9%.
`CC1(C)CC(CNCCC(c2ccc(F)cc2)c2ccco2)CCO1` (stereo unspecified) was tested, and the inhibition was 12.5%.

— PubChem BioAssay AID1952 (The Scripps Research Institute Molecular Screening Center, 2009)
